Screening data as filed in PubChem.
Platelet DG rel – platelet dense granule release activity | human platelet-rich plasma, SFLLRN dense granule ATP release, luminescence | inhibition, %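 (compounds screened at 7.5 µM in platelet-rich plasma)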 | 300,000 compounds, 0.22% hits;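 active means mean replicate score, as percent of positive control, at or above 50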
HSP90 inh – inhibitors of HSP90 luciferase refolding in rabbit reticulocyte lysate; luciferase refolding luminescence, 3 h; inhibition, % at 5.6 µM; 290,000 compounds, 0.91% hits; AID 1789;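 active means inhibition above the screen-wide mean plus 3 SD, computed separately per campaign, cut at about 16% in these data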;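 further: inhibitors lower the luminescence because luciferase stays unfolded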
dFosB act – enhances mouse delta FosB homodimer DNA binding | P13346 | purified delta FosB, TAMRA-CDK5 oligo fluorescence polarization; percent of positive-control signal above neutral wells | activation, % at 25 µM | 340,000 compounds, 0.99% hits | AID 493131;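 active means mean activation above about 17%, with every replicate also reaching it, limit read from the data, passing the limit was not always enough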
Target sequence (P13346 whole entry, looked up): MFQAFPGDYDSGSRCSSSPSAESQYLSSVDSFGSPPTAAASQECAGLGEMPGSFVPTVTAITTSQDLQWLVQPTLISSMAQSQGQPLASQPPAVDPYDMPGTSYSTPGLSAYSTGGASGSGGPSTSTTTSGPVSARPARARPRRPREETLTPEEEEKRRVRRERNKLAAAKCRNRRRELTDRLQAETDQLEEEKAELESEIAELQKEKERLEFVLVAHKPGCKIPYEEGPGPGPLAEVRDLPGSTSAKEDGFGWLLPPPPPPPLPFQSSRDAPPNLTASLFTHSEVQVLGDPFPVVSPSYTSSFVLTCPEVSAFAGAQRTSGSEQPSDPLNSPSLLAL
HSF1 inhib – HSF1 inhibition; NIH3T3-HGL HSE-luciferase, MG132-induced, luminescence 8 h; active compounds read low; activity change, negative = inhibition, % at 7.5 µM (by protocol); 300,000 compounds, 0.77% hits; AID 2098;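 active means more than half of replicate wells show activity change below -50%, luminescence cut by over half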;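 further: luciferase reports HSF-1 transcriptional activity via heat shock element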
MPTP inh – permeability transition pore inhibition; isolated mouse mitochondria, Ca2+ swelling absorbance, 30 min; 360,000 compounds, 1.4% hits; inhibition, % at 10 µM;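 active means inhibition of 50% or more, scaled per plate between neutral and stimulator controls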
HSF1 activator – increases HSF-1 driven luciferase reporter signal | NIH3T3-HGL HSF-1 luciferase reporter, MG132, 8 h; 100% = twice DMSO control signal | activation, % at 9 µM | 300,000 compounds, 1.7% hits;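 active means mean replicate activation of at least 50% with a set share of replicates each reaching 50%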
A number is an active result; - = inactive; . = not tested or not shown. The list is not random: actives were taken first. Their share in the collection is about 4.9%.

SMILES	Platelet DG rel	HSP90 inh	dFosB act	HSF1 inhib	MPTP inh	HSF1 activator
O=C(C1CCC(C(=O)N2CCc3ccccc32)CC1)N1CCc2ccccc21 (stereo not drawn)	-	-	-	-	-	-
Fc1cccc(Cc2noc(CN3CCC(c4ccncc4)CC3)n2)c1	-	-	-	-	-	-
CSc1cccc(NC(=O)c2sc3nc4n(c(=O)c3c2C)CCC4)c1	-	-	-	-	-	64
O=c1oc(-c2ccccc2)cc2ccccc12	.	.	.	.	-	.
Fc1ccccc1N1CCN(c2cnc3ccccc3n2)CC1	-	-	-	-	-	62
Cc1ccc(S(=O)(=O)CCC(=O)OC(C)C(=O)Nc2ccc(N3CCOCC3)cc2)cc1 (stereo not drawn)	.	.	-	.	-	.
Cc1cc(SCC(=O)Nc2ncc(Cl)cc2Cl)nc2ccccc12	-	-	-	-	-	54
CCOc1ccc(-n2cc(-c3ccc(OC)c(OC)c3)[nH]c2=S)cc1	-	-	-	-	-	55
COc1ccc(N/C(C)=C/C(=O)c2ccccc2)cc1	-	-	-	-	-	-
Cc1cccc(OCC(=O)O/N=C(\N)c2ccccn2)c1	-	-	-	-	-	-
COCCNC(=O)C1(C)CCCN(Cc2cn(C)c3ccccc23)C1 (stereo not drawn)	.	.	.	.	-	.
COc1ccc(OC)c(NC(=O)CSCC(=O)O)c1	-	-	-	-90	-	-
Cc1ccc(NC(=O)CN2C(=O)S/C(=C/c3ccc(O)c([N+](=O)[O-])c3)C2=O)cc1C	.	-	-	.	-	.
Cc1ccc2cccc(NS(=O)(=O)c3ccccc3)c2n1	-	-	.	-	.	140
Cc1ccc(S(=O)(=O)N(C)C)cc1NC(=S)Nc1ccc2[nH]c(=O)[nH]c2c1	-	-	-	-	-	-
Cn1ccnc1SCC(=O)c1ccc(Cl)cc1	-	-	-	-	-	-
C/C(CC(=O)Nc1ccccc1C(F)(F)F)=N\NC(=O)c1cnccn1	-	.	-	-84	-	-
O=C(N/N=C/C(Cl)=C/c1ccccc1)c1ccccc1F	-	-	-	-	-	76
CCC(CC)Nc1ccc(C(CC(N)=O)NC(=O)Cc2cccc3ccccc23)cc1[N+](=O)[O-] (stereo not drawn)	-	-	-	-	-	-
Clc1ccc(-n2nnc(-c3cccnc3Cl)n2)cn1	-	-	-	-	-	-
O=C(COC(=O)c1ccc2c(c1[N+](=O)[O-])C(=O)c1ccccc1C2=O)NC1CC1	-	-	-	-	-	124.1
Nc1ccc2oc3ccccc3c2c1	-	16	-	-	-	-
Cc1[nH]c2ccccc2c1C(=O)/C=C/c1ccccc1Cl	-	-	-	-	-	113.0
O=C(O)CNc1ccccc1C(=O)O	-	-	-	-	-	-
Cc1ccc(N/C=C(/C#N)c2ccsc2)cc1C	-	-	-	-	-	101
SMILES	Platelet DG rel	HSP90 inh	dFosB act	HSF1 inhib	MPTP inh	HSF1 activator
O=C(Oc1ccccc1Cl)c1ccc(-n2cncn2)nc1	-	-	-	-89	-	-
COc1cccc(C(=O)NC(=S)Nc2ccc(N3CCCC3)cc2)c1	-	-	-	-	-	-
Cc1cccc(-c2cc3nc4c(c(N5CCC6(CC5)OCCO6)n3n2)CCCC4)c1	.	-	-	.	-	.
Cc1ccccc1C(=O)N1CCC2CC1c1cc(-c3ccc(F)cc3)ccc12 (stereo not drawn)	.	.	-	.	-	.
Cc1cccc(C)c1NC(=S)NC(C)CCc1ccccc1 (stereo not drawn)	-	-	-	-	-	-
COc1ccc(C(C)NC(=O)Cc2ccc(Br)cc2)cc1 (stereo not drawn)	-	-	-	-	-	61
Cc1ccc(OCCn2c(=O)n(C)c3ccccc32)cc1	-	-	-	-	-	59
